Test [1] in a line: Nuclear factor erythroid 2-related factor 2/antioxidant responsive element (Nrf2/ARE) small molecule agonists: qHTS cell viability counter screen in human keratinocytes (AID 1919968; active = well fitted curve in the direction sought with a large enough effect in the repeat runs; an effect the other way counts as inactive or inconclusive; note: nearly all actives have a fitted effect of over 55% in size; note: potency is the fitted concentration of half-maximal effect). The method, boiled down: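 KeratinoSens HaCaT cells, 1,500/well, preincubated 5 h, then exposed to compounds in DMSO for 23 h at 37 C/5% CO2. Viability read as CellTiter-Fluor fluorescence after 1 h, in the same wells as the ARE-luciferase read.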
(qHTS replaces the single test concentration by a dilution series.)

The nature of test [2]: Nuclear factor erythroid 2-related factor 2/antioxidant responsive element (Nrf2/ARE) small molecule agonists: luciferase reporter gene qHTS assay in human keratinocytes (AID 1919969). Note: nearly all actives have a fitted effect of over 35% in size. Note: potency is the fitted concentration of half-maximal effect.
The target of test [3] is Gonadotropin-releasing hormone receptor (Homo sapiens) (UniProt P30968). As to the kind of experiment: Human gonadotropin-releasing hormone receptor (GnRHR) small molecule agonists, calcium flux assay in GnRHR-HEK293 cells (AID 1920063). Note: nearly all actives have a fitted effect of over 35% in size. In short, it runs like this:
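HEK293 cells stably expressing human GnRHR were dye-loaded for 1 h at 37 C. Compound was added in agonist mode and fluorescence (Ex/Em 480/540) recorded kinetically for 3 min. Fifteen concentrations, triplicates.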
On the technique in general: A change in cytosolic calcium serves as a functional read-out for many receptors and channels.

The target of test [4] is KiSS-1 receptor (Homo sapiens) (UniProt Q969F8). As to the kind of experiment: Human kisspeptin (KISS1R) small molecule agonists, calcium flux assay in KISS1R-HEK293 cells (AID 1920064; active = well fitted curve in the direction sought with a large enough effect in the repeat runs; an effect the other way counts as inactive or inconclusive). The method, boiled down: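 HEK293 cells stably expressing human KISS1R were loaded with calcium dye for 1 h at 37 C, then given compound; fluorescence (Ex/Em 480/540) was read kinetically for 3 min. Fifteen concentrations, triplicate.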

Test [5] is described as follows: G protein-coupled receptor (GPCR) small molecule agonists, calcium flux assay: HEK293 wild type cell line counter screen (AID 1920065). The method, boiled down:
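Wild-type HEK293 cells plated 18 h, loaded with calcium dye 1 h at 37 C, then compounds added in agonist mode (ATP as positive control). Kinetic fluorescence Ex/Em 480/540 recorded 3 min at 1 sec intervals; 15 concentrations, triplicate.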

The nature of test [6]: p53 small molecule agonists, cell-based qHTS assay with human liver microsomes (AID 1963577). In short, it runs like this:
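p53RE-bla reporter cells were pre-incubated 5 h at 37 C, then treated with compounds plus human liver microsomes (0.5 mg/mL final) and NADPH (0.5 mg/mL final) for 16 h at 37 C. Beta-lactamase activity was read by LiveBLAzer fluorescence after 2 h at room temperature.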

Test [7] can be described thus: p53 small molecule agonists, cell-based qHTS assay with human liver microsomes: qHTS cell viability counter screen (AID 1963579). Note: nearly all actives have a fitted effect of over 45% in size. In short, it runs like this: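 p53RE-bla cells (4,000/well) were pre-incubated 5 h at 37 C, then given compounds in DMSO plus human liver microsomes (0.5 mg/mL final) and NADPH (0.5 mg/mL final) for 16 h at 37 C. Viability was read by CellTiter-Glo luminescence.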

A short description of test [8]: p53 small molecule agonists, cell-based qHTS assay with rat liver microsomes: qHTS cell viability counter screen (AID 1963580). Note: nearly all actives have a fitted effect of over 45% in size. The method, boiled down: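 p53RE-bla HCT-116 cells were exposed 16 h at 37 C to compounds with rat liver microsomes (0.5 mg/mL) and NADPH (0.5 mg/mL). Viability was measured in the same wells as ATP content by CellTiter-Glo luminescence.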

The nature of test [9]: p53 small molecule agonists, cell-based qHTS assay: qHTS cell viability counter screen (AID 1963581). Note: nearly all actives have a fitted effect of over 45% in size. The method, boiled down: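 p53RE-bla HCT-116 cells, compounds added 5 h after plating and incubated 16 h at 37 C. Cytotoxicity measured in the same wells as intracellular ATP by CellTiter-Glo luminescence after 30 min at room temperature.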
Test [10] can be described thus: p53 small molecule agonists, cell-based qHTS assay (AID 1963582; active = well fitted activation curve with a large enough effect in the signal ratio in the repeat runs, not every such curve was filed as active; the % refers to the signal ratio). The method, boiled down:
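p53RE-bla reporter cells, compounds added in DMSO after 5 h plating, incubated 16 h at 37 C. Beta-lactamase read via 2 h room-temperature LiveBLAzer B/G FRET substrate, fluorescence intensity.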

Test [11] deals with 5-hydroxytryptamine receptor 2A (Homo sapiens) (UniProt P28223). Nature of the test: 5-hydroxytryptamine receptor 2A (HTR2A) small molecule antagonists, cell-based qHTS assay (AID 1963586). Note: nearly all actives have a fitted effect of over 45% in size. The method, boiled down: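 Antagonist-mode intracellular calcium assay: DOI (4 nM) added after 5 min compound pre-incubation at room temperature to dye-loaded HTR2A-CHO cells. Fluorescence followed for 3 min, sampled every second.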

Test [12] has the same target. Nature of the test: 5-hydroxytryptamine receptor 2A (HTR2A) small molecule agonists, cell-based qHTS assay (AID 1963587). Note: nearly all actives have a fitted effect of over 30% in size. In short, it runs like this:
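CHO cells stably expressing human HTR2A, plated 18 h, loaded with calcium dye 1 h at 37 C. Agonist mode: compounds added and intracellular calcium fluorescence recorded kinetically for 2 min at 1 sec intervals.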

Test [13] can be described thus: cAMP Responsive Elements (CRE) small molecule agonists, cell-based qHTS assay (AID 1963590). In short, it runs like this: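 CRE-bla HEK 293T cells, 2,000/well in DMEM with 10% dialyzed FBS and 25 mM HEPES, pre-incubated 18 h at 37 C, then exposed to compound 3 h at 37 C. Beta-lactamase reporter read with LiveBLAzer B/G FRET substrate after 2 h at room temperature.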

Test [14] can be described thus: cAMP Responsive Elements (CRE) small molecule antagonists, cell-based qHTS assay (AID 1963591; active = well fitted inhibition curve with a large enough effect in the signal ratio in the repeat runs, not every such curve was filed as active; the % refers to the signal ratio). The method, boiled down:
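CRE-bla HEK293T cells plated 18 h, then given compound plus NKH477 at 0.25 uM final for 3 h at 37C. Beta-lactamase reporter read with LiveBLAzer B/G FRET substrate after 2 h at room temperature.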

In test [15] the target is Beta-2 adrenergic receptor (Homo sapiens) (UniProt P07550). As to the kind of experiment: Adrenergic beta2 receptor (ADRB2) small molecule antagonists, cell-based qHTS assay (AID 1963592). Note: series mostly up to about 92 µM; nearly all actives have a fitted effect of over 50% in size. In short, it runs like this: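 Cells (CHO, stable ADRB2 overexpression) incubated 18-20hr at 37C; compounds added from DMSO; agonist mix (1nM isoproterenol, 100uM IBMX, 25uM Ro-20-1724) added; 0.5hr RT; d2-cAMP and anti-cAMP-cryptate added; 1hr RT; 665/615 nm read.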

For test [16] the target is unchanged. Nature of the test: Adrenergic beta2 receptor (ADRB2) small molecule agonists, cell-based qHTS assay (AID 1963593).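 Note: CHO cells stably overexpressing human ADRB2.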 In short, it runs like this:
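CHO cells stably over-expressing ADRB2 were plated overnight at 37C, then dosed with compounds plus a stimulation mix containing 100uM IBMX and 25uM Ro-20-1724 for 0.5hr at room temperature. cAMP was measured by HTRF competition, 1hr.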

Test [17] concerns the target D(2) dopamine receptor (Homo sapiens) (UniProt P14416). As to the kind of experiment: Dopamine D2 receptor (DRD2) small molecule agonists, cell-based qHTS assay (AID 1963594). Note: nearly all actives have a fitted effect of over 35% in size. In short, it runs like this: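 HEK293 cells stably expressing human DRD2, pre-treated with PDE inhibitor Ro20-1724 (0.1 mM final) and compound 10 min at room temperature, then stimulated with NKH477 (200nM […]) for 30 min. cAMP read by HTRF (665/620 nm).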

Test [18] has the same target. As to the kind of experiment: Dopamine D2 receptor (DRD2) small molecule antagonists, cell-based qHTS assay (AID 1963595; active = well fitted inhibition curve with a large enough effect in the signal ratio in the repeat runs, with a control signal flat; the % refers to the signal ratio). The method, boiled down:
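HEK293 cells stably expressing DRD2, preincubated with 0.1 mM Ro20-1724 and compounds 10 min, were stimulated with 200 nM NKH477 plus 12 nM quinpirole for 30 min at room temperature; cAMP measured by HTRF (665/620 nm).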

In test [19] the target is Muscarinic acetylcholine receptor M1 (Homo sapiens) (UniProt P11229). As to the kind of experiment: Cholinergic receptor muscarinic 1 (CHRM1) small molecule antagonists, cell-based qHTS assay (AID 1963588). Note: nearly all actives have a fitted effect of over 40% in size. The method, boiled down:
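CHRM1-CHO calcium-flux assay, antagonist mode. Cells were seeded 18 h, dye-loaded 1 h at 37 C and given compound for 5 min at RT, then acetylcholine was added at 50nM. FDSS fluorescence was read 3 min; 15 concentrations, three runs.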

The target is the same in test [20]. As to the kind of experiment: Cholinergic receptor muscarinic 1 (CHRM1) small molecule agonists, cell-based qHTS assay (AID 1963589). Note: nearly all actives have a fitted effect of over 35% in size. In short, it runs like this:
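CHO cells stably expressing human CHRM1 were loaded with calcium dye for 1 h at 37 C, then compound was added in agonist mode. Intracellular calcium fluorescence was followed kinetically at 1 s intervals. Fifteen concentrations were tested in three independent runs.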

Molecules are shown by their SMILES. Where “and” joins values, the source holds several entries; their conditions need not be identical. Equal values may be shown once. Inconclusive results are not listed. Calls of active or inactive are those of the source. Unless noted, calls come from the whole dose curve.

5-hydroxytryptamine receptor 2A (Homo sapiens), sequence (P28223 whole entry, looked up): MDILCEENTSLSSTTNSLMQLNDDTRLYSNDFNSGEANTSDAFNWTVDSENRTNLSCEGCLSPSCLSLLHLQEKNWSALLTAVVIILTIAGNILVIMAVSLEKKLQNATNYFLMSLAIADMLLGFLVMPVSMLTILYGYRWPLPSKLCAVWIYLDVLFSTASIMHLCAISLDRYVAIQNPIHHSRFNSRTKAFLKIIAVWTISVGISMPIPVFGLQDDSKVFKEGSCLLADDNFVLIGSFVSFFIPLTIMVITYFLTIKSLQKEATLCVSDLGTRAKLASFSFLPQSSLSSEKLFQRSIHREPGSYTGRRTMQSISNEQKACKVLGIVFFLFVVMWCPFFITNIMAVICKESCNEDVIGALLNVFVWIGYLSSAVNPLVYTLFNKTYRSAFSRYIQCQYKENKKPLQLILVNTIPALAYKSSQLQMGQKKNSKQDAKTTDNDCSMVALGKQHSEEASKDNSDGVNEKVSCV
Muscarinic acetylcholine receptor M1 (Homo sapiens), sequence (P11229 whole entry, looked up): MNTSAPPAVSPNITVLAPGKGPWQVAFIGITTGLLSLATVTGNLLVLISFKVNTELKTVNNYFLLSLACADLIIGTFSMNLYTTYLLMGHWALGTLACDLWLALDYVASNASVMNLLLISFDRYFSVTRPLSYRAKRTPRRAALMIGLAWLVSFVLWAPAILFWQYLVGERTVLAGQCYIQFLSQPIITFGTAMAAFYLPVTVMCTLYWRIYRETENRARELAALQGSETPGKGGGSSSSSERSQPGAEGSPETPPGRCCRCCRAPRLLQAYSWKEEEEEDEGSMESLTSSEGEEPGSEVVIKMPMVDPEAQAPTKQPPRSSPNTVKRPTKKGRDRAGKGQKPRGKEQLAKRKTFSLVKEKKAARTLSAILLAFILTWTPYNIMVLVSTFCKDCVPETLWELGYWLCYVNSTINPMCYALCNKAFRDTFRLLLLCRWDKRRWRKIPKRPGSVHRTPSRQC
Gonadotropin-releasing hormone receptor (Homo sapiens), sequence (P30968 whole entry, looked up): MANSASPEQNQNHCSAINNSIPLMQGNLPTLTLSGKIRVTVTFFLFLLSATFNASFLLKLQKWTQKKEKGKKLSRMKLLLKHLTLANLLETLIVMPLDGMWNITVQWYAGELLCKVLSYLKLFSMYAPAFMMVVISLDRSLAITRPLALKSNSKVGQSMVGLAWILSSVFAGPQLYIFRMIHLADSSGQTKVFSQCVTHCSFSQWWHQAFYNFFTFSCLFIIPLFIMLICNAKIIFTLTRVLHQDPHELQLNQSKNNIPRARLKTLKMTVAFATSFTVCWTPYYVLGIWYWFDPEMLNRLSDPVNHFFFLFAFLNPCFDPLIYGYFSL
D(2) dopamine receptor (Homo sapiens), sequence (P14416 whole entry, looked up): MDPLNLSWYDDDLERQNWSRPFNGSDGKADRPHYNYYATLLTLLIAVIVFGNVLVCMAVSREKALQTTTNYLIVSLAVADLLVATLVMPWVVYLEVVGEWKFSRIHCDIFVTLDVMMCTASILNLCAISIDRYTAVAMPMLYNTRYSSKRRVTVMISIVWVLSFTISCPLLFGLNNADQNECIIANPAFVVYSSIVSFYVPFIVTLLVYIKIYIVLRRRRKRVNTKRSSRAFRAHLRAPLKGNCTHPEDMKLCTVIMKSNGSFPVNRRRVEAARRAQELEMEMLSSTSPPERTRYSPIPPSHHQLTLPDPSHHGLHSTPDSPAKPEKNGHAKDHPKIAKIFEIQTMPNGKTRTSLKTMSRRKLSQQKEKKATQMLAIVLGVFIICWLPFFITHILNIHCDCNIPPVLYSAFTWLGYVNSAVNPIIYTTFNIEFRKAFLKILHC
Beta-2 adrenergic receptor (Homo sapiens), sequence (P07550 whole entry, looked up): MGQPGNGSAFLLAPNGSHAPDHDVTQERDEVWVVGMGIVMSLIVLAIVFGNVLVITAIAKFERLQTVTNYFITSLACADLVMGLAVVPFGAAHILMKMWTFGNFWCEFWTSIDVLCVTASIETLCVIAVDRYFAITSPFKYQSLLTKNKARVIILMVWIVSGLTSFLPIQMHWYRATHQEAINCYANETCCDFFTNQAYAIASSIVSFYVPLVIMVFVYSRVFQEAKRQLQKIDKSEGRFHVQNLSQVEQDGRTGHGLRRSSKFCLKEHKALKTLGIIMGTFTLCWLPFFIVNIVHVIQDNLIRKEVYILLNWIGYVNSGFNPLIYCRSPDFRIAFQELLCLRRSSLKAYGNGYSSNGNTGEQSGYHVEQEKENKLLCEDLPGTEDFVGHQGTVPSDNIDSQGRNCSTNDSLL
KiSS-1 receptor (Homo sapiens), sequence (Q969F8 whole entry, looked up): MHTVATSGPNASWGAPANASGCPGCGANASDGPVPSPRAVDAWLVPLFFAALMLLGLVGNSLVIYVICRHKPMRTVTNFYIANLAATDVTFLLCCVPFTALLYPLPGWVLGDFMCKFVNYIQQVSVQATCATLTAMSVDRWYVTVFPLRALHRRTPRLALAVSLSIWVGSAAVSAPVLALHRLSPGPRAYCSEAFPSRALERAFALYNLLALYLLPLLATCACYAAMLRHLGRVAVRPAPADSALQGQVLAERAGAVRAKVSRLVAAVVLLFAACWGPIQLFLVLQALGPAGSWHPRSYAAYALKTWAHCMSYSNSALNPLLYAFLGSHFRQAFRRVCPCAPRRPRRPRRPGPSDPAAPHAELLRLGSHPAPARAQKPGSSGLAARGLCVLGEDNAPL

For `O=[N+]([O-])O[C@H]1CO[C@H]2[C@@H]1OC[C@H]2O[N+](=O)[O-]`, the Potency entry in test [1], in test [2], in test [3], in test [4], in [5] and in test [6] was “inactive” throughout. Further, the Potency entry in test [7], in test [8], in [9], in [10], in test [11] and in [12] was “inactive” each time. The Potency result in test [13], in test [14], in [15], in [16], in [17] and in [18] was “inactive” throughout.

Consider `Nc1ccc(Cl)c(Cl)c1`, for which the Potency entry in test [1], in [2], in [3], in test [4], in [5] and in [6] was “inactive” throughout. Moreover, the Potency entry in test [7], in test [8], in test [10], in test [11], in test [12] and in test [19] was “inactive” each time. For the same compound, the Potency entry in [20], in test [13], in test [14], in test [15], in test [16] and in [17] was “inactive” throughout. Also, the Potency entry in [18] was “inactive”.

For `c1ccc(Nc2ccc3ccccc3c2)cc1`, the Potency in test [1] is 68.2 µM (active); in test [2], 12.1 µM (active) and 21.7 µM (active). Besides, the Potency entry in test [3], in [4], in [5], in [6], in [8] and in [9] was “inactive” in each case. Also, the Potency entry in [10], in test [11], in test [12], in [19], in [20] and in test [14] was “inactive” in each case. Also, the Potency entry in [15], in test [16], in [17] and in test [18] was “inactive” in each case.

In the case of `CC(Br)C(=O)O` (centres undefined), the Potency entry in [1], in [2], in test [3], in test [4], in test [5] and in test [7] was “inactive” each time. In addition, the Potency entry in [8], in [9], in [10], in [11], in test [12] and in test [19] was “inactive” each time. For the same compound, the Potency result in test [20], in test [13], in test [14], in test [15], in test [16] and in test [17] was “inactive” each time. Further, in [18], the Potency result is “inactive”.

For the compound `[P]#[In]`, the Potency entry in test [1], in [2], in test [3], in test [4], in test [5] and in [7] was “inactive” throughout. Moreover, the Potency result in test [8], in [9], in [10], in test [11], in test [12] and in [19] was “inactive” throughout. Further, the Potency result in [20], in test [13], in test [14], in test [15], in [16] and in test [17] was “inactive” each time. In test [18], the Potency result was “inactive”.

With `O=P(O)(O)CCCl`, the Potency entry in [1], in test [2], in [3], in test [4], in test [5] and in test [7] was “inactive” each time. Besides, the Potency result in test [8], in test [9], in test [10], in test [11], in [12] and in test [19] was “inactive” in each case. Besides, the Potency result in test [20], in test [13], in test [14], in test [15], in test [16] and in test [18] was “inactive” throughout.

As to `CCCBr`, the Potency result in test [1], in [2], in test [3], in test [4], in [5] and in [7] was “inactive” in each case. For the same compound, the Potency result in [8], in [9], in test [10], in test [11], in test [12] and in test [19] was “inactive” each time. For the same compound, the Potency entry in test [20], in test [13], in [14], in [15], in test [17] and in test [18] was “inactive” in each case.
